# In the supplement of paper PMC8975748:
# Structures can show the parent of a compound that is named as a salt.
# Test system: Saccharomyces cerevisiae BY4741 SeMeCo community
# Assay: z-score of subpopulation abundance vs DMSO median, subpopulation auxotrophic for HLU; higher = larger share of this subpopulation than in DMSO controls
# Settings: 10 µM; 24 h; SM minimal medium; subpopulation (auxotrophy): HLU
# Protocol: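 Fluorescent four-plasmid SeMeCo (self-establishing metabolically cooperating S. cerevisiae BY4741 community; plasmids pH-mRuby2, pL-mWasabi, pU-eCFP, pM-TagRFP657) was grown 24 h in minimal SM medium with each Selleck FDA-approved drug at 10 µM in 384-well plates. Cells were fixed and imaged by high-content confocal microscopy. For each auxotrophic subpopulation (and the prototroph), a z-score gives the deviation from the DMSO vehicle-control population median.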
row,Structure (SMILES),z-score of subpopulation abundance
1,NC12CC3CC(CC(C3)C1)C2 [Amantadine],0.22
2,CCN(Cc1ccncc1)C(=O)C(CO)c1ccccc1 (stereo not given) [Tropicamide],0.42
3,CC1(C)S[C@@H]2[C@H](NC(=O)C(C(=O)O)c3ccccc3)C(=O)N2[C@H]1C(=O)O (stereo not given in full) [Carbenicillin disodium],0.36
4,CN1CCN2c3ncccc3Cc3ccccc3C2C1 (stereo not given) [Mirtazapine],-0.45
5,CC1(C)S[C@@H]2[C@H](NC(=O)[C@H](N)c3ccc(O)cc3)C(=O)N2[C@H]1C(=O)O [Amoxicillin],0.39
6,"CC[C@H](Nc1ncnc2[nH]cnc12)c1nc2cccc(F)c2c(=O)n1-c1ccccc1 [Idelalisib (CAL-101, GS-1101)]",-0.35
7,CC(C)(C)CC(C)(C)c1ccc(OCCOCC[N+](C)(C)Cc2ccccc2)cc1 [Benzethonium Chloride],-0.61
8,CCCCCCCN(CC)CCCC(O)c1ccc(NS(C)(=O)=O)cc1 (stereo not given) [Ibutilide Fumarate],-0.63
9,Nc1ccc(/N=N/c2ccccc2)c(N)n1 [Phenazopyridine HCl],-1.56
10,C[C@]12CC[C@@H]3c4ccc(OC(=O)c5ccccc5)cc4CC[C@H]3[C@@H]1CC[C@@H]2O [Estradiol Benzoate],-0.51
11,CNCC[C@H](Oc1cccc2ccccc12)c1cccs1 [Duloxetine],-1.41
12,O=C1C(CC[S+]([O-])c2ccccc2)C(=O)N(c2ccccc2)N1c1ccccc1 (racemic) [(+/-)-Sulfinpyrazone],0.61
13,CN(C)c1cc(NC(=O)CNC(C)(C)C)c(O)c2c1CC1CC3C(N(C)C)C(=O)C(C(N)=O)=C(O)C3(O)C(=O)C1=C2O (stereo not given) [Tigecycline],-0.27
14,COc1cccc2c1C(=O)c1c(O)c3c(c(O)c1C2=O)CC(O)(C(=O)CO)CC3OC1CC(N)C(O)C(C)O1 (stereo not given) [Doxorubicin (Adriamycin) HCl],12.3
15,CC(C)(C)C1CCC(CC2=C(O)c3ccccc3C(=O)C2=O)CC1 (stereo not given) [Buparvaquone],0.03
16,CC1=C(C(=O)O)N2C(=O)[C@@H](NC(=O)[C@H](N)C3=CCC=CC3)[C@H]2SC1 [Cefradine],-0.16
17,C[C@]12CC[C@@H]3c4ccc(O)cc4CC[C@H]3[C@@H]1CCC2=O [Estrone],-0.08
18,Clc1ccc(COC(Cn2ccnc2)c2ccc(Cl)cc2Cl)c(Cl)c1 (stereo not given) [Miconazole],11.1
19,COc1cc(Cc2cnc(N)nc2N)cc(OC)c1OC [Trimethoprim],0.25
20,CC[C@H]1OC(=O)[C@H](C)[C@@H](O[C@H]2C[C@@](C)(OC)[C@@H](O)[C@H](C)O2)[C@H](C)[C@@H](O[C@@H]2O[C@H](C)C[C@H](N(C)C)[C@H]2O)[C@](C)(O)C[C@@H](C)C(=O)[C@H](C)[C@@H](O)[C@]1(C)O [Erythromycin thiocyanate],-0.56

row,Structure (SMILES),z-score of subpopulation abundance
1,Cc1ccc(Sc2ccccc2N2CCNCC2)c(C)c1,0.19
2,C1N2CN3CN1CN(C2)C3 [Methenamine],-0.02
3,CC(=O)Oc1ccc(C(=C2CCCCC2)c2ccc(OC(C)=O)cc2)cc1 [Cyclofenil],-0.23
4,COc1cccc2c1C(=O)c1c(O)c3c(c(O)c1C2=O)C[C@@](O)(C(=O)CO)C[C@@H]3O[C@H]1C[C@H](N)[C@H](O[C@@H]2CCCCO2)[C@H](C)O1 [Pirarubicin],2.71
5,CO[C@H]1C[C@@H]2CC[C@@H](C)[C@@](O)(O2)C(=O)C(=O)N2CCCC[C@H]2C(=O)O[C@H]([C@H](C)C[C@@H]2CC[C@@H](OCCO)[C@H](OC)C2)CC(=O)[C@H](C)/C=C(\C)[C@@H](O)[C@@H](OC)C(=O)[C@H](C)C[C@H](C)/C=C/C=C/C=C/1C [Everolimus (RAD001)],22.9
6,CN[C@H]1CC[C@@H](c2ccc(Cl)c(Cl)c2)c2ccccc21 [Sertraline HCl],-0.32
7,CCC(C)n1ncn(-c2ccc(N3CCN(c4ccc(OCC5COC(Cn6cncn6)(c6ccc(Cl)cc6Cl)O5)cc4)CC3)cc2)c1=O (stereo not given) [Itraconazole],7.28
8,Cc1ccc(C(=O)C(C)CN2CCCCC2)cc1 (stereo not given) [Tolperisone HCl],-0.71
9,CCn1cc(C(=O)O)c(=O)c2cc(F)c(N3CCNC(C)C3)c(F)c21 (stereo not given) [Lomefloxacin HCl],1.38
10,CN(C/C=C/C#CC(C)(C)C)Cc1cccc2ccccc12 [Terbinafine HCl],-0.09
11,CCOc1ccc(NC(C)=O)cc1 [Phenacetin],0.79
12,CO/N=C(\C(=O)N[C@@H]1C(=O)N2C(C(=O)O)=C(CSC(=O)c3ccco3)CS[C@H]12)c1csc(N)n1 [Ceftiofur HCl],0.02
13,Cc1nnc(SCC2=C(C(=O)O)N3C(=O)[C@@H](NC(=O)Cn4cnnn4)[C@H]3SC2)s1 [Cefazolin Sodium],0.52
14,Cc1cc(O)cc(C)c1Cl [Chloroxylenol],0.24
15,CCCN(CCc1cccs1)[C@H]1CCc2c(O)cccc2C1 [Rotigotine],-0.16
16,Oc1c(I)cc(I)c2cccnc12 [Diiodohydroxyquinoline],4.17
17,N[C@@H]1CCCCN(c2c(F)cc3c(=O)c(C(=O)O)cn(C4CC4)c3c2Cl)C1 [Besifloxacin HCl],0.25
18,Nc1ccc(S(=O)(=O)Nc2ccccn2)cc1 [Sulfapyridine],-0.45
19,CCc1c(C)[nH]c2c1C(=O)C(CN1CCOCC1)CC2 (stereo not given) [Molindone hydrochloride],0.45
20,CN1CC(=O)N2[C@H](c3ccc4c(c3)OCO4)c3[nH]c4ccccc4c3C[C@@H]2C1=O [Tadalafil],0.4
